Some test systems named below: SK-MEL-2 melanoma; EKVX NSCLC; SN12C renal; UO-31 renal; TK-10 renal; ACHN renal; CAKI-1 renal; A498 renal; CCRF-CEM leukemia; MOLT-4 leukemia; SR leukemia; OVCAR-8 ovarian; OVCAR-5 ovarian; OVCAR-4 ovarian; SK-OV-3 ovarian; IGROV1 ovarian; OVCAR-3 ovarian; HS 578T breast; NCI/ADR-RES ovarian; RPMI-8226 leukemia.
Holding throughout (test): NCI-60 one-dose screen, 48 h (100 = growth as untreated, 0 = no growth, -100 = all killed)
Holding throughout (conditions): 10 µM unless noted

These results are taken from PubChem BioAssay (NCI).

About 83,000 compounds went through this panel and 20% of them were active in at least one assay; those are over-represented in the sample as a whole.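 Activity criterion: percent growth below 10, measured after cells in 96-well plates were exposed to a single compound concentration for 48 hours.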 A number with no mark means an inactive call. Calls of active or inactive are those of the source.

`CCOC(=O)CC1C(CNC(=O)NC)OC(n2cnc3c(NC(=O)Nc4ccccc4)ncnc32)C1O[Si](C)(C)C(C)(C)C` (configuration not stated): the growth is 54.3% with SK-MEL-2 melanoma; 63.7% with EKVX NSCLC; 60.7% with SN12C renal; 57% with UO-31 renal; 43.5% with TK-10 renal; 68.7% in the assay with ACHN renal. For the same compound, the growth in the assay with CAKI-1 renal is 81.6%; in the assay on A498 renal, 71.3%; in the assay with CCRF-CEM leukemia, 49.9%; with MOLT-4 leukemia it was 50.1%; in the assay on SR leukemia, 28.2%; in the assay with OVCAR-8 ovarian it was 65.4%. The growth with OVCAR-5 ovarian was 99.6%; in the assay on OVCAR-4 ovarian, 61.2%; in the assay with SK-OV-3 ovarian, 93.6%; in the assay on IGROV1 ovarian, 51.1%; in the assay on OVCAR-3 ovarian, 79.6%; with HS 578T breast it was 43.9%. The growth in the assay on NCI/ADR-RES ovarian was 85.6%.
For the compound `COc1cc2c(c(OC)c1OC)C(=O)CC(c1cccc(C(=O)Nc3ccc(Br)cc3)c1)O2` (configuration not stated), the growth is 60.3% with SK-MEL-2 melanoma; 63.5% in the assay with EKVX NSCLC; 51.1% with SN12C renal; 40.3% with UO-31 renal; 75.2% with TK-10 renal; 63.9% in the assay on ACHN renal. For the same compound, the growth with CAKI-1 renal is 62%; in the assay on A498 renal it was 40.3%; in the assay on CCRF-CEM leukemia, 9.34% (active); with MOLT-4 leukemia, -0.848% (active); in the assay with SR leukemia, 22.2%; in the assay on RPMI-8226 leukemia, 14.6%. Further, the growth was 47.1% in the assay with OVCAR-8 ovarian; 89.4% in the assay with OVCAR-5 ovarian; 45.6% with OVCAR-4 ovarian; 76.2% in the assay with SK-OV-3 ovarian; 65% in the assay on OVCAR-3 ovarian; 91.4% in the assay on HS 578T breast. Further, the growth in the assay on NCI/ADR-RES ovarian was 36.1%.
For `COc1cc(/C=C2\C(=O)N(CCOc3cc(O)c4c(=O)cc(-c5ccccc5)oc4c3)c3ccccc32)cc(OC)c1O`, the growth with SK-MEL-2 melanoma was 74.1%; in the assay with EKVX NSCLC, 83.2%; with SN12C renal, 65.9%; in the assay with UO-31 renal, 63.5%; in the assay with TK-10 renal, 109%; with ACHN renal, 66.9%. Further, the growth is 59.3% in the assay with CAKI-1 renal; 127% with A498 renal; 49.6% with CCRF-CEM leukemia; 51.8% with MOLT-4 leukemia; 39% in the assay with SR leukemia; 84.1% with RPMI-8226 leukemia. For the same compound, the growth with OVCAR-8 ovarian was 69.9%; with OVCAR-5 ovarian it was 103%; with OVCAR-4 ovarian, 82.3%; in the assay on SK-OV-3 ovarian it was 92.2%; in the assay with OVCAR-3 ovarian it was 55%; in the assay with HS 578T breast, 45.5%. Further, in the assay with NCI/ADR-RES ovarian, the growth was 47.5%.
`COC(=O)c1cc(-c2cc(OC)c(OC)c(OC)c2)[nH]c1N/N=C/c1c(Cl)cccc1Cl`: the growth with SK-MEL-2 melanoma was -21.2% (active); in the assay on EKVX NSCLC, 64.4%; in the assay on SN12C renal, 40.6%; in the assay with UO-31 renal it was 40.9%; in the assay on TK-10 renal, -47.6% (active); with ACHN renal it was 10.1%. Also, the growth is 7.04% (active) with CAKI-1 renal; -63.6% (active) in the assay with A498 renal; 35.6% in the assay on CCRF-CEM leukemia; 33.2% in the assay with MOLT-4 leukemia; -17.6% (active) in the assay on SR leukemia; 5.44% (active) in the assay with OVCAR-8 ovarian. Moreover, the growth was 22.7% in the assay with OVCAR-5 ovarian; 5.08% (active) with OVCAR-4 ovarian; 28.3% in the assay with SK-OV-3 ovarian; -54.8% (active) in the assay with IGROV1 ovarian; 9.29% (active) in the assay on OVCAR-3 ovarian; -5.55% (active) with HS 578T breast. The growth in the assay with NCI/ADR-RES ovarian is 6.82% (active).
Take `CCCCCCC/C=N/NC(=O)c1ccc(-n2cc(-c3ccccc3)nn2)cc1`: the growth is 98.9% in the assay on SK-MEL-2 melanoma; 90.5% with EKVX NSCLC; 93.4% with SN12C renal; 71% in the assay with UO-31 renal; 110% in the assay with TK-10 renal; 79.1% with ACHN renal. Besides, the growth in the assay on CAKI-1 renal is 75.8%; with A498 renal it was 90.1%; in the assay with CCRF-CEM leukemia, 86.3%; in the assay with MOLT-4 leukemia, 85.9%; with SR leukemia, 79.4%; in the assay on OVCAR-8 ovarian, 95.6%. The growth in the assay with OVCAR-5 ovarian is 89.9%; in the assay with OVCAR-4 ovarian, 93.1%; in the assay with SK-OV-3 ovarian, 87.8%; in the assay on IGROV1 ovarian, 74.9%; with OVCAR-3 ovarian it was 102%; in the assay on HS 578T breast it was 91.3%. Also, the growth in the assay on NCI/ADR-RES ovarian was 86.9%.
With `Nc1ccc(N)c2c1C(=O)c1cccc([N+](=O)[O-])c1C2=O`, the growth was 53.7% in the assay with SK-MEL-2 melanoma; 38.2% in the assay with EKVX NSCLC; 25.9% with SN12C renal; 33.4% in the assay with UO-31 renal; 45.3% with TK-10 renal; 15.9% with ACHN renal. Besides, the growth was 5.03% (active) in the assay with CAKI-1 renal; -73.8% (active) in the assay with A498 renal; 48.3% with CCRF-CEM leukemia; 46.5% in the assay on MOLT-4 leukemia; -9.26% (active) in the assay with SR leukemia; 41.4% in the assay with OVCAR-8 ovarian. Further, the growth was 70.2% in the assay with OVCAR-5 ovarian; 60.9% with OVCAR-4 ovarian; 27.6% in the assay with SK-OV-3 ovarian; 18.6% in the assay with IGROV1 ovarian; 58.7% in the assay with OVCAR-3 ovarian; 37.6% in the assay on HS 578T breast. Moreover, the growth in the assay with NCI/ADR-RES ovarian is 49.4%.
On to `O=C1C(Nc2ccc(Br)cc2)=C(I)C(=O)c2ncccc21`, for which the growth with SK-MEL-2 melanoma was 79.2%; in the assay with EKVX NSCLC, 77.6%; with SN12C renal it was 1.34% (active); with UO-31 renal, -38.4% (active); in the assay with TK-10 renal it was 70.7%; in the assay with ACHN renal, -20.1% (active). Besides, the growth is 18.6% with CAKI-1 renal; 96% in the assay on A498 renal; 8.63% (active) with CCRF-CEM leukemia; -2.02% (active) in the assay on MOLT-4 leukemia; 4.58% (active) in the assay with SR leukemia; 2.71% (active) in the assay on OVCAR-8 ovarian. For the same compound, the growth in the assay with OVCAR-5 ovarian is 73.5%; in the assay with OVCAR-4 ovarian, -95.6% (active); in the assay on SK-OV-3 ovarian it was 83.9%; with IGROV1 ovarian, -56.7% (active); in the assay with OVCAR-3 ovarian, -85.3% (active); in the assay on HS 578T breast it was 40.7%. For the same compound, the growth in the assay with NCI/ADR-RES ovarian was 1.39% (active).
For `Cc1[nH]c(C2CC(c3ccc(C(F)(F)F)c(F)c3)=NN2C)c(C)c1C(=O)NCC(F)(F)F` (configuration not stated), the growth in the assay with SK-MEL-2 melanoma was 107%; in the assay on EKVX NSCLC, 87.7%; with SN12C renal, 93.1%; in the assay with UO-31 renal it was 72%; with TK-10 renal it was 116%; in the assay with ACHN renal, 99.3%. Besides, the growth with CAKI-1 renal was 81.1%; in the assay on A498 renal it was 30.8%; in the assay on CCRF-CEM leukemia, 93.6%; with MOLT-4 leukemia, 72.9%; in the assay with SR leukemia, 92.9%; in the assay on OVCAR-8 ovarian it was 94.8%. Besides, the growth was 98.4% in the assay with OVCAR-5 ovarian; 90.9% in the assay with OVCAR-4 ovarian; 105% in the assay with SK-OV-3 ovarian; 79.9% in the assay with IGROV1 ovarian; 107% in the assay on OVCAR-3 ovarian; 95.9% in the assay on HS 578T breast. Further, the growth in the assay with NCI/ADR-RES ovarian is 98.8%.
